Measured values: PubChem BioAssay (Tox21)
Values without a mark were called inactive. Results filed as inconclusive are left out. Entries that show only a call come without a potency. The source holds several records for some structures; these can differ, active in one and inactive in another. Calls of active or inactive are those of the source. Unless noted, the call rests on the fitted dose curve; in most records, active means well fitted curve in the direction sought with a large enough effect in the repeat runs; inconclusive means weak or mixed curves; inactive means no such curve, though single readings can be large; an effect the other way counts as inactive or inconclusive.

Tests used:
[1] = qHTS assay for small molecule agonists of the p53 signaling pathway (AID 651631; calls by dose curve; further: nearly all actives have a fitted effect of over 15% in size)
In short: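 HCT-116 p53RE-bla reporter line, 16 h compound treatment at 37 °C, then fluorescence after 2 h with B/G FRET substrate.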

[2] = qHTS assay for small molecule agonists of the p53 signaling pathway - cell viability (AID 651633; calls by dose curve;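 further: p53RE-bla HCT reporter cells with a stable beta-lactamase p53 reporter; series mostly up to about 83 µM; nearly all actives have a fitted effect of over 30% in size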)
In short: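 Viability counter-read: CellTiter-Glo luminescence (30 min, room temperature) in the same p53RE-bla plates. These plates had been exposed to compounds for 16 h at 37 C.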

[3] = qHTS assay for small molecules that induce genotoxicity in human embryonic kidney cells expressing luciferase-tagged ATAD5 - cell viability (AID 651634; calls by dose curve; further: nearly all actives have a fitted effect of over 25% in size; further: potency means the concentration at half of the fitted maximal effect)
In short: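 HEK293T ATAD5-luc cells, 2,000/well; compound 15.5 hr, 37C/5% CO2; CellTiter-Fluor 30 min, 37C; fluorescence read.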

[4] = qHTS assay for small molecule disruptors of the mitochondrial membrane potential - cell viability (AID 720634; calls by dose curve;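 further: human HepG2 liver cancer cells; series mostly up to about 83 µM; nearly all actives have a fitted effect of over 20% in size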)
In short: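 Luminescence from CellTiter-Glo (ATP content) gave viability in HepG2 cells, read in the same wells as the MMP dye assay after 1 hr compound exposure at 37 C.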

[5] = qHTS assay for small molecule disruptors of the mitochondrial membrane potential (AID 720635)
In short: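 Mitochondrial membrane potential tracked with Mito-MPS dye, red aggregates (ex 540/em 590 nm) against green monomers (ex 490/em 535 nm). Compound treatment 1 hr at 37C, dye 30 min in HepG2.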

[6] = qHTS assay to test for compound auto fluorescence at 590 nm (red) in HepG2 cells (AID 720674)
In short: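 Red autofluorescence (Ex/Em 540/590 nm, Rose Bengal sodium equivalents) was measured in HepG2 cells, 2,000 per well in MEM plus 10% FBS, plated overnight at 37 C. Readings were taken 1 hr after adding 23 nL compound or DMSO, at 37 C and 5% CO2.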

[7] = qHTS assay to test for compound auto fluorescence at 535 nm (green) in HepG2 cells (AID 720675)
[8] = qHTS assay to test for compound auto fluorescence at 460 nm (blue) in HEK293 cells (AID 720678)
In short: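 HEK293, 2,000 cells/well, 10% dialyzed FBS; attach 4-5 hr 37C; pin compound or DMSO; o/n 37C/5% CO2; fluorescence 405/460 nm; triamterene-equivalent units.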

[9] = qHTS assay to test for compound auto fluorescence at 590 nm (red) in HEK293 cells (AID 720679)
In short: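 Intensity at 540nm excitation and 590nm emission is reported as Rose Bengal sodium-equivalent autofluorescence. Measurements followed overnight exposure (37C, 5% CO2) of HEK293 cells, 2,000 per well, to 23 nL compound.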

[10] = qHTS assay to test for compound auto fluorescence at 535 nm (green) in HEK293 cells (AID 720680)
[11] = qHTS assay to test for compound auto fluorescence at 535 nm (green) in HEK293 cell free culture (AID 720682)
In short: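 Steps: dispense DMEM/10% FBS into empty wells; pin in compound or DMSO; measure fluorescence at 485/535 nm. Values are fluorescein equivalents.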

[12] = qHTS assay to test for compound auto fluorescence at 590 nm (red) in HEK293 cell free culture (AID 720683)
In short: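 Red-channel autofluorescence of compounds in culture medium (DMEM, 10% FBS), no cells, measured at 540/590 nm. Rose Bengal sodium is the reference fluorophore for equivalence.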

[13] = qHTS assay to test for compound auto fluorescence at 590 nm (red) in HepG2 cell free culture (AID 720684)
In short: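 Cell-free; medium MEM + 10% FBS; compound or DMSO added by pintool; read Ex 540/Em 590 nm; Rose Bengal sodium as red reference fluorophore.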

[14] = qHTS assay to test for compound auto fluorescence at 460 nm (blue) in HepG2 cell free culture (AID 720685)
In short: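 Cell-free plates of MEM plus 10% FBS received 23 nL compound or DMSO vehicle; blue-channel (405/460 nm) intensity scored against triamterene as reference fluorophore.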

[15] = qHTS assay to test for compound auto fluorescence at 535 nm (green) in HepG2 cell free culture (AID 720686)
[16] = qHTS assay to test for compound auto fluorescence at 460 nm (blue) in HepG2 cells (AID 720687)
In short: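 Blue-channel autofluorescence (Ex/Em 405/460 nm, triamterene-equivalent) was measured after 1 hr compound exposure at 37 C, 5% CO2. Cells were HepG2, plated overnight at 37 C in MEM plus 10% FBS.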

[17] = biological target: Glucocorticoid receptor (Homo sapiens) (UniProt P04150); assay: qHTS assay to identify small molecule agonists of the glucocorticoid receptor (GR) signaling pathway (AID 720691; active means well fitted activation curve with a large enough effect in the signal ratio in the repeat runs, not every such curve was filed as active; the % refers to the signal ratio)
In short: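 HeLa GR-bla reporter line; cells pre-incubated 4 h, compound in DMSO 18 h at 37 C; LiveBLAzer B/G FRET substrate 2 h RT; fluorescence intensity read-out.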

[18] = qHTS assay for small molecules that induce genotoxicity in human embryonic kidney cells expressing luciferase-tagged ATAD5 (AID 651632); further: nearly all actives have a fitted effect of over 15% in size
In short: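 Luminescence read-out: after 16 hr compound exposure at 37C, ATAD5-luciferase HEK293T cells received Amplite, 30 min RT, then CCD imaging. A rise in signal marks genotoxic stress.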

[19] = qHTS assay to test for compound auto fluorescence at 460 nm (blue) in HEK293 cell free culture (AID 720681)
In short: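 Blue fluorescence (Ex 405/Em 460 nm, triamterene-equivalent) was read immediately after pin transfer of compound or DMSO into medium (DMEM, 10% FBS) without cells.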

[20] = biological target: Glucocorticoid receptor (Homo sapiens) (UniProt P04150); assay: qHTS assay to identify small molecule antagonists of the glucocorticoid receptor (GR) signaling pathway (AID 720692; active means well fitted inhibition curve with a large enough effect in the signal ratio in the repeat runs, not every such curve was filed as active; the % refers to the signal ratio)
In short: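 Read-out: beta-lactamase FRET substrate fluorescence, 2 h at room temperature, in HeLa cells stably carrying a GRE-driven bla reporter. Compounds were co-incubated with 5 nM dexamethasone agonist (final) for 18 h at 37 C.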

Sequence of Glucocorticoid receptor (Homo sapiens) (P04150 whole entry, looked up): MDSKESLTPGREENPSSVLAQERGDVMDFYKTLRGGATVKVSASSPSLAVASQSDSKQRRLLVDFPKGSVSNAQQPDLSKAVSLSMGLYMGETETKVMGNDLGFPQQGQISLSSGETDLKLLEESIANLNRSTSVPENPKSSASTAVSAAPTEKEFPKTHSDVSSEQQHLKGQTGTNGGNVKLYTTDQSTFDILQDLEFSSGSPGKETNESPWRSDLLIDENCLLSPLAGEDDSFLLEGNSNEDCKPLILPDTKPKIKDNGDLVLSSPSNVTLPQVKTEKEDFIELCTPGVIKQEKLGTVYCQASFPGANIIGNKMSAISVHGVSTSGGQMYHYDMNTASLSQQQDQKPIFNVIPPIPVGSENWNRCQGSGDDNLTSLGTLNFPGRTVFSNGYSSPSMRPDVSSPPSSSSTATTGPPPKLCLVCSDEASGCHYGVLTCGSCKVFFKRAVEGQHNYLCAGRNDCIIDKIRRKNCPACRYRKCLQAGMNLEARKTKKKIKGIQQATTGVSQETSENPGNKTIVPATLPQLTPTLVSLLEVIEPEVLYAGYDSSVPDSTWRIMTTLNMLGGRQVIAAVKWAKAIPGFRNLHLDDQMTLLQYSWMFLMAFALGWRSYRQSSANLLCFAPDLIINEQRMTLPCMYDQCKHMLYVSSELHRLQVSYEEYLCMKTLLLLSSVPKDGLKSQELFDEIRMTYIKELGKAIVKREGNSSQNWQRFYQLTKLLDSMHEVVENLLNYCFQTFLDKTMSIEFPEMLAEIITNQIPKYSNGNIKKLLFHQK

Question: What does the source list for `CC1(C)Oc2ccc(C#N)cc2[C@@H](N2CCCC2=O)[C@@H]1O`?
Answer: outcome [1]: inactive; outcome [2]: inactive; Potency [3]: inactive; outcome [4]: inactive; Potency [5]: inactive; outcome [6]: inactive; outcome [7]: inactive; outcome [8]: inactive; outcome [9]: inactive; outcome [10]: inactive; outcome [11]: inactive; outcome [12]: inactive; outcome [13]: inactive; outcome [14]: inactive; outcome [15]: inactive; outcome [16]: inactive; Potency [17]: inactive

Question: What does the source list for `C[C@]12CCC(=O)C=C1CC[C@H]1[C@@H]3CC[C@](O)(C(=O)CO)[C@@]3(C)C[C@H](O)[C@@]12F`?
Answer: outcome [18]: inactive; outcome [2]: inactive; Potency [3]: inactive; outcome [4]: inactive; Potency [5]: inactive; outcome [6]: inactive; outcome [7]: inactive; outcome [8]: inactive; outcome [9]: inactive; outcome [10]: inactive; outcome [19]: inactive; outcome [11]: inactive; outcome [12]: inactive; outcome [13]: inactive; outcome [14]: inactive; outcome [15]: inactive; outcome [16]: inactive

Question: Which outcome [1] does the source give for `CCCCCCCCCCCCCCCCCC#N` here?
Answer: Its outcome is “inactive”.

Question: What about the outcome [2] of the same compound?
Answer: The outcome was “inactive”.

Question: What about the Potency [3] of the same compound?
Answer: Its Potency is “inactive”.

Question: What about the outcome [4] of the same compound?
Answer: Its outcome is “inactive”.

Question: What about the Potency [5] of the same compound?
Answer: Its Potency is “inactive”.

Question: What about the outcome [6] of the same compound?
Answer: The outcome was “inactive”.

Question: And the outcome [7]?
Answer: The outcome was “inactive”.

Question: What about the outcome [8] of the same compound?
Answer: Its outcome is “inactive”.

Question: What about the outcome [9] of the same compound?
Answer: The outcome was “inactive”.

Question: What about the outcome [10] of the same compound?
Answer: The outcome was “inactive”.

Question: And the outcome [11]?
Answer: Its outcome is “inactive”.

Question: And the outcome [12]?
Answer: The outcome was “inactive”.

Question: What about the outcome [13] of the same compound?
Answer: Its outcome is “inactive”.

Question: What about the outcome [14] of the same compound?
Answer: The outcome was “inactive”.

Question: And the outcome [15]?
Answer: The outcome was “inactive”.

Question: What about the outcome [16] of the same compound?
Answer: The outcome was “inactive”.

Question: What about the Potency [17] of the same compound?
Answer: Its Potency is “inactive”.

Question: What about the outcome [20] of the same compound?
Answer: Its outcome is “inactive”.

Question: What does the source list for `O=C1CCCCO1`?
Answer: outcome [1]: inactive; outcome [18]: inactive; outcome [2]: inactive; Potency [3]: inactive; outcome [6]: inactive; outcome [7]: inactive; outcome [8]: inactive; outcome [9]: inactive; outcome [10]: inactive; outcome [11]: inactive; outcome [12]: inactive; outcome [13]: inactive; outcome [14]: inactive; outcome [15]: inactive; outcome [16]: inactive; Potency [17]: inactive

Question: What does the source list for `Cc1cccc(Cl)c1`?
Answer: outcome [1]: inactive; outcome [2]: inactive; Potency [3]: inactive; outcome [4]: inactive; Potency [5]: inactive; outcome [6]: inactive; outcome [7]: inactive; outcome [8]: inactive; outcome [9]: inactive; outcome [10]: inactive; outcome [19]: inactive; outcome [11]: inactive; outcome [12]: inactive; outcome [13]: inactive; outcome [14]: inactive; outcome [15]: inactive; Potency [17]: inactive; outcome [20]: inactive

Question: With `O=S(=O)(O)c1ccc2c(N=Nc3ccc(S(=O)(=O)O)c4ccccc34)c(O)c(S(=O)(=O)O)cc2c1` as the compound, how does the outcome [1] read?
Answer: Its outcome is “inactive”.

Question: What about the outcome [2] of the same compound?
Answer: The outcome was “inactive”.

Question: And the Potency [3]?
Answer: The Potency was 13.3 µM (active).

Question: And the activity, negative = cytotoxicity [3]?
Answer: The activity, negative = cytotoxicity was -17.7% [at 8.08 µM].

Question: What about the outcome [4] of the same compound?
Answer: The outcome was “inactive”.

Question: What about the outcome [6] of the same compound?
Answer: Its outcome is “inactive”.

Question: What about the outcome [7] of the same compound?
Answer: The outcome was “inactive”.

Question: And the outcome [8]?
Answer: The outcome was “inactive”.

Question: What about the outcome [9] of the same compound?
Answer: The outcome was “inactive”.

Question: What about the outcome [10] of the same compound?
Answer: The outcome was “inactive”.

Question: What about the outcome [19] of the same compound?
Answer: The outcome was “inactive”.

Question: And the outcome [11]?
Answer: Its outcome is “inactive”.

Question: And the outcome [12]?
Answer: The outcome was “inactive”.

Question: What about the outcome [13] of the same compound?
Answer: Its outcome is “inactive”.

Question: And the outcome [14]?
Answer: Its outcome is “inactive”.

Question: What about the outcome [15] of the same compound?
Answer: Its outcome is “inactive”.

Question: And the outcome [16]?
Answer: The outcome was “inactive”.

Question: Which results are given for `C=CC/C=C/C`?
Answer: outcome [1]: inactive; outcome [2]: inactive; Potency [3]: inactive; outcome [4]: inactive; outcome [6]: inactive; outcome [7]: inactive; outcome [8]: inactive; outcome [9]: inactive; outcome [10]: inactive; outcome [11]: inactive; outcome [12]: inactive; outcome [13]: inactive; outcome [14]: inactive; outcome [15]: inactive; Potency [17]: inactive; outcome [20]: inactive

Question: Which outcome [1] does the source give for `CC(C)CCOC(=O)c1ccccc1` here?
Answer: The outcome was “inactive”.

Question: What about the outcome [2] of the same compound?
Answer: Its outcome is “inactive”.

Question: What about the Potency [3] of the same compound?
Answer: Its Potency is “inactive”.

Question: And the outcome [4]?
Answer: Its outcome is “inactive”.

Question: What about the Potency [5] of the same compound?
Answer: Its Potency is “inactive”.

Question: What about the outcome [6] of the same compound?
Answer: Its outcome is “inactive”.

Question: And the outcome [7]?
Answer: The outcome was “inactive”.

Question: What about the outcome [8] of the same compound?
Answer: Its outcome is “inactive”.

Question: What about the outcome [9] of the same compound?
Answer: Its outcome is “inactive”.

Question: What about the outcome [10] of the same compound?
Answer: Its outcome is “inactive”.

Question: What about the outcome [19] of the same compound?
Answer: Its outcome is “inactive”.

Question: And the outcome [11]?
Answer: The outcome was “inactive”.

Question: What about the outcome [12] of the same compound?
Answer: Its outcome is “inactive”.

Question: And the outcome [13]?
Answer: The outcome was “inactive”.

Question: And the outcome [15]?
Answer: The outcome was “inactive”.
